# Screening data: PubChem BioAssay, several laboratories
# CatS block – inhibitors of human cathepsin S; AID 501; hit rate 0.06% among 62,000; inhibition, %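 (tested at 5 µM per compound within 10-compound mixtures)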; recombinant cathepsin S, AMC dipeptide fluorescence, pooled mixtures; in the data active means inhibition above about 32%, passing the limit was not always enough; inconclusive means no clear call, values can overlap the other calls
# Target sequence (P25774 115-331 limits assumed): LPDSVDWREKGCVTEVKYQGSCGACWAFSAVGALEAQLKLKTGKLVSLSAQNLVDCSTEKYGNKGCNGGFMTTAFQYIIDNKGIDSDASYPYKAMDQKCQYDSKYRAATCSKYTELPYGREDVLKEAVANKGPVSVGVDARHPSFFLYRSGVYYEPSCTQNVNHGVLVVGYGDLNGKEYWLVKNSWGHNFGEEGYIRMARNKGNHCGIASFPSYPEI
# PKA kinase inh – blocks human protein kinase A activity | PKA Kemptide phosphorylation, Kinase-Glo ATP luminescence | inhibition, % at 6 µM | hit rate 0.1% among 65,000;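 active means inhibition above the screen-wide mean inhibition plus 3 SD, cut at about 21% in these data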
# CatL block – blocks human cathepsin L protease activity; P07711; inhibition, %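 (tested at 10 µM)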; hit rate 0.17% among 58,000; purified cathepsin L, fluorogenic substrate, fluorescence; in the data active means inhibition above about 45%
# Target sequence (P07711 114-288 limits assumed): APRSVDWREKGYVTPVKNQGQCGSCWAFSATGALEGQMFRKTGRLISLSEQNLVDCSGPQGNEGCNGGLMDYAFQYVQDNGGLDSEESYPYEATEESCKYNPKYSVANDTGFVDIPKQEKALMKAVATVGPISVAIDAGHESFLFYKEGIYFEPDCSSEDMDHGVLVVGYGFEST
# Target sequence (P07711 292-333 limits assumed): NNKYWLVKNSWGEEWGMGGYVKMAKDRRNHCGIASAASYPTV
# CatB inh – inhibitors of human cathepsin B; purified cathepsin B, fluorogenic substrate, fluorescence; inhibition, %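 (tested at 10 µM)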; P07858; hit rate 0.1% among 63,000; in the data active means inhibition above about 21%
# CatB mixtures – inhibitors of human cathepsin B in compound mixtures. P07858. Purified cathepsin B, AMC dipeptide fluorescence. inhibition, %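 (ten-compound pools at 5 µM per compound and 50 µM total)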. hit rate 0.06% among 62,000; in the data active means inhibition above about 22%, passing the limit was not always enough; inconclusive means no clear call, values can overlap the other calls
# ROCK2 blocker – blocks human Rho kinase 2 activity; purified ROCK2, Kinase-Glo ATP depletion luminescence; inhibition, % at 6 µM; hit rate 0.35% among 60,000;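 active means inhibition above the screen-wide mean inhibition plus 3 SD, cut at about 18% in these data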
# Hits are given with their value; – = inactive; ? = inconclusive; · = no result given. Sampled rows, rich in hits. Any-hit rate of the full collection: about 0.51%.
SMILES,CatS block,PKA kinase inh,CatL block,CatB inh,CatB mixtures,ROCK2 blocker
CCOC(=O)c1sc(=NC(=O)c2ccc(S(=O)(=O)N3CC(C)OC(C)C3)cc2)n(C)c1C (stereo not given),–,–,–,43,–,–
Cc1ccc(S(=O)(=O)NCCSc2nnnn2-c2ccc(C(N)=O)cc2)cc1,–,54,–,–,–,–
COC(=O)c1ccc2c(c1)NC(=O)C(N1CCCC1)S2 (stereo not given),–,–,63,–,–,·
Cc1cccc(NC(=O)CCn2nc(C)cc2C)c1,–,–,59,–,–,–
Cn1c(=O)c2c(nc(SCC(=O)NC3CCCCC3)n2C)n(C)c1=O,–,–,·,–,–,–
COc1ccc(Cl)c(Cn2c(NCc3ccccn3)nc3c2c(=O)n(C)c(=O)n3C)c1,–,–,–,–,–,–
CN(Cc1cccs1)C(=O)COc1ccc(-c2nnco2)cc1,–,–,–,–,–,–
COc1nc(N(C#N)CC(N)=O)nc(N2CCCC2)n1,–,–,–,37,23,–
O=C(CSc1nnc(-c2ccc(S(=O)(=O)N3CCCC3)cc2)o1)NCc1ccco1,·,–,·,·,·,–
Nc1nonc1-c1nc2ccccc2n1CC(=O)N1CCN(c2ccc(F)cc2)CC1,–,–,·,37,–,–
CC(C)N1C(=O)CCC1C(=O)NCc1ccccc1Cl (stereo not given),–,–,·,–,–,–
COc1cc(/C=N\n2nnnc2N)ccc1OCc1ccc(F)cc1,–,–,–,–,–,18
COCCn1c(-c2cc(OC)c(OC)c(OC)c2)nc2oc3ccccc3c(=O)c2c1=O,–,–,–,–,–,–
COc1ccc(NC2=NCCC(=O)N2Cc2cccs2)cc1,–,–,–,–,–,–
COCCCNC(CC(=O)Nc1ccccc1C(=O)OC)C(=O)O (stereo not given),–,–,–,–,–,–
S=C(N=Nc1ccccc1)NNc1ccccc1,–,–,–,–,–,–
CCCc1nc(S(=O)(=O)Cc2ccc(Cl)cc2Cl)n[nH]1,–,–,–,–,–,–
CCN1CCN(CCCNc2ncnc3nc[nH]c23)CC1,–,–,–,–,–,–
CC1(C)Cc2c(c(-c3ccco3)nc3n[nH]c(N)c23)CO1,–,31,–,–,–,–
CCOC(=O)c1c(-c2cccs2)csc1NC(=O)CN1CCOCC1,–,–,–,–,–,–
COc1ccccc1S(=O)(=O)Cc1ccc(C(=O)NCCN(C)C)o1,–,–,–,–,–,–
CCOc1nc(C#N)nc(N2CCCCC2)n1,37,–,59,–,–,–
CNc1nn(-c2cccc(Cl)c2)nc1N,–,–,–,–,–,–
CCC(C)[C@@H](NC(=O)OC(C)(C)C)c1nnc(S(=O)(=O)Cc2cccc(C)c2)o1 (stereo not given in full),–,–,76,34,23,–
Clc1ccc2nc(CN3CCCc4ccccc43)cn2c1,–,–,–,–,–,–
SMILES,CatS block,PKA kinase inh,CatL block,CatB inh,CatB mixtures,ROCK2 blocker
C1CCN(c2nc3nonc3nc2N2CCCCC2)CC1,–,–,–,–,–,–
CCOC(=O)C1=C(CSc2nc(-c3ccncc3)ccc2C#N)OC(N)=C(C#N)C1c1cccnc1 (stereo not given),·,–,–,–,·,21
O=C(Nc1ccncc1)C1CCCN(S(=O)(=O)c2cccc3cccnc23)C1 (stereo not given),–,–,–,–,–,75
Cc1cc(C)nc(N2CCCC(C(=O)NC(C)CCc3ccco3)C2)n1 (stereo not given),–,–,–,–,–,–
CCOC(=O)Cn1c(-c2nonc2NC(=O)c2ccccc2F)nc2ccccc21,–,·,–,–,–,·
Cc1ccccc1CS(=O)(=O)CCC(=O)N1CCN(c2ccc(N3CCOCC3)nn2)CC1,–,–,–,–,–,·
O=c1[nH]cnc2cc(Cl)ccc12,–,–,–,–,–,18
Cc1cccc2cc(=O)[nH]c(C)c12,–,–,–,–,–,18
COc1cccc(Cn2c(-c3nonc3N)nc3ccccc32)c1,–,–,50,39,–,–
Cc1ccc2c(C(=O)CN3CCCCC3CCO)c(C)[nH]c2c1 (stereo not given),–,–,–,–,30,–
COc1nc(N2CCCCCC2)nc(N2CCCCCC2)n1,–,–,–,–,–,–
CCOc1nc(OCC)nc(N2CCC(C)CC2)n1,–,–,–,–,–,–
O=C(Nn1c(=S)[nH]c2ccccc2c1=O)c1ccncc1,–,–,–,–,–,20
CCOc1cc2[nH]c(=O)n(CCCCC(=O)NC3CCCCC3)c(=O)c2cc1OCC,–,–,–,–,–,–
Cc1cc2ccccc2c(=O)n1CC(=O)Nc1ccc2c(c1)OCO2,–,22,–,–,–,–
COc1ccc(N2CCN(c3ncnc4nc[nH]c34)CC2)cc1,–,–,–,–,–,24
Cc1[nH]nc2c1C(c1ccc(-c3ccccc3C#N)o1)C(C#N)=C(N)O2 (stereo not given),–,–,–,–,–,40
O=C(Oc1cccc2c(=O)[nH]ccc12)c1ccccc1,–,–,–,–,–,18
O=c1[nH]cnc2cc(-c3ccccc3)sc12,·,–,–,–,·,–
O=C(NCc1ccc2c(c1)OCO2)c1ccc2snnc2c1,·,–,·,·,·,38
COC(=O)C1=CN(CC2CCCO2)C=C(C(=O)OC)C1c1cc(OC)c(OC)c(OC)c1 (stereo not given),–,–,–,–,–,·
CN1CCN(c2c3c(c(C#N)c4nc5ccccc5n24)CCCC3)CC1,·,–,–,–,·,–
COc1cc2c(cc1NC(=O)COC(=O)Cn1cnc3ccccc31)oc1ccccc12,–,24,–,–,–,–
O=S(=O)(c1ccccc1F)N(Cc1ccco1)Cc1nnc(-c2ccccc2Br)o1,–,–,47,–,–,–
CNC(=O)CSc1nnc(-c2cc3c(C)nn(-c4ccccc4)c3s2)n1C,–,–,–,–,–,–
SMILES,CatS block,PKA kinase inh,CatL block,CatB inh,CatB mixtures,ROCK2 blocker
NC(=O)c1c(-c2cccs2)csc1N,–,–,–,–,–,21
CCc1nc2ccccc2c(=O)n1CCCCn1c(CC)nc2ccccc2c1=O,–,–,–,–,–,–
Cc1ccc(C2NC(=O)c3c(sc4c3CCN(C)C4)N2)o1 (stereo not given),–,–,–,–,–,–
Cn1c(=O)c2c3c(sc2n2c(SCC(N)=O)nnc12)CC(C(C)(C)C)CC3 (stereo not given),·,–,–,–,·,–
C1=C(c2ccccc2)CCN(c2ncnc3nc[nH]c23)C1,–,–,–,–,–,24
COC(=O)c1ccc(CSc2ccc3nnc(-c4ccc(OC)c(OC)c4)n3n2)o1,–,–,–,–,–,–
COc1cccc(NC2=NCC(=O)N2Cc2cccs2)c1,–,–,73,–,–,·
Cc1c(C(=O)Nc2ccc3oc(-c4cccnc4)nc3c2)oc2ccccc12,–,–,–,–,–,20
CCCNC(=O)c1ccccc1NC(=O)CN(c1ccccc1OCC)S(C)(=O)=O,–,–,–,–,–,–
COc1ccc(S(=O)(=O)N2CCN(c3nc4ccccc4nc3-n3nc(C)cc3C)CC2)cc1,–,–,–,–,–,–
